Measured values taken from publication PMC4336329 (PLoS ONE, 2015).
The campaign covered roughly 310,000 compounds. About 14,000 (4.5%) showed an effect of 50% or more. Effects have a minus sign here. For the sample, strong results were picked, then their nearest neighbours and some compounds at random.

Target: human ether-à-go-go-related gene (hERG) potassium channel (human, UniProt Q12809)
Assay: primary screen, population patch clamp on CHO cells stably expressing hERG; higher = less effect of the substance
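Further: peak tail current of the secondary pulse compared with the same well before compound.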

human ether-à-go-go-related gene (hERG) potassium channel, sequence (Q12809 whole entry, looked up): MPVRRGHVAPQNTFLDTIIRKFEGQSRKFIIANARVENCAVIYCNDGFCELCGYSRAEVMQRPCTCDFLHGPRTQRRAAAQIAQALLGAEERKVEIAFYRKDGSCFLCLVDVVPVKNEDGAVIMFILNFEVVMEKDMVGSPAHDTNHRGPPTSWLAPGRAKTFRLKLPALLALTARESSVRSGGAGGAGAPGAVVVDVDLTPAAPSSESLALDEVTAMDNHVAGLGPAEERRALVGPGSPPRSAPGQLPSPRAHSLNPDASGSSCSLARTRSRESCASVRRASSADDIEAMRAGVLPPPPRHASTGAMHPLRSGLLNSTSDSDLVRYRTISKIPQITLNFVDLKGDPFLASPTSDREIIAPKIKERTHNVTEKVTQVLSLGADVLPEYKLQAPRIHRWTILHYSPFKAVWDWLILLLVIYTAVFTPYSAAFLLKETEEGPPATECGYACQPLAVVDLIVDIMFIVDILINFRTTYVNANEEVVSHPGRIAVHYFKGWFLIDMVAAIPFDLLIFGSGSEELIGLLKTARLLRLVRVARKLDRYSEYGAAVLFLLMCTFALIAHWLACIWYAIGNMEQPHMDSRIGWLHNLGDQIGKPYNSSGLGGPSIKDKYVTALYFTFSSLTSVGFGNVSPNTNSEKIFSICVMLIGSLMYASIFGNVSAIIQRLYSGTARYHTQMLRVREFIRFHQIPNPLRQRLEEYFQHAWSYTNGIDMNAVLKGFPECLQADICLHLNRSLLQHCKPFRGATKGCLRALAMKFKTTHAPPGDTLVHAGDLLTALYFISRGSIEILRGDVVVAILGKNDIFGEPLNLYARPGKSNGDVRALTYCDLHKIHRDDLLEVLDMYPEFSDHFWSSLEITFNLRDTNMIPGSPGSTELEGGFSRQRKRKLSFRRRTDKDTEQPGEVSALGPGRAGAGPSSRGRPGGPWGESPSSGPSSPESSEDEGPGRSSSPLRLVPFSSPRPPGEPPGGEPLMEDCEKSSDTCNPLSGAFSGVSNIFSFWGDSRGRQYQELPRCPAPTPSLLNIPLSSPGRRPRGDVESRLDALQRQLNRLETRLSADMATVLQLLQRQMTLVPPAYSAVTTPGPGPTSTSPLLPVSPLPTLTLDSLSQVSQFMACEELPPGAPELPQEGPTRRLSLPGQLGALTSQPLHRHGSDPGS

SMILES | hERG current change (%, negative = inhibition) at 10uM [%]
COc1ccc(CCNC2CCC(c3ccccc3)CC2)cc1 (stereo not drawn) | -70.8
CCN1C(=O)/C(=C/c2cnn(CC)c2C)SC1=S | 5.73
CC12CCC(C(=O)N3CCCCCC3)(OC1=O)C2(C)C (stereo not drawn) | 13.1
CN(C)CCCN1c2ccccc2Sc2ccc(Cl)cc21.Cl | -42.2
COc1ccc(CCn2c(C(C)C)nc3c(c(=O)c4ccccc4n3C)c2=O)cc1 | -30
CCN(CC)c1ccc(/C=N/Nc2nc(C)cc(C)n2)c(O)c1 | -7.99
Nc1nnc(SCc2nnc(-c3ccccc3)o2)s1 | -1.84
O=S(=O)(Nc1cc(S(=O)(=O)N2CCOCC2)ccc1N1CCCC1)c1cccs1 | -4.49
COc1ccccc1CNC(=O)C(C)n1nc(C)c2c(C)n(-c3ccccc3)nc2c1=O (stereo not drawn) | -0.0415
COc1ccccc1CCN1CCCC(CN(C)C(=O)CCC(N)=O)C1 (stereo not drawn) | 22.5
CS(=O)(=O)c1ccc(C(=O)OCC(=O)NC2CCS(=O)(=O)C2)cc1[N+](=O)[O-] (stereo not drawn) | 10.3
COc1ccc(C(=O)N2CCN(C(=O)Cc3ccccc3)CC2)cc1.O=C(O)C(=O)O | 0.269
CSc1cccc(NC(=S)N2CCC(N(C)C3CCCCC3C)CC2)c1 (stereo not drawn) | -58.2
O=C(CSc1nc2ccccc2c(=O)n1CC1CCCO1)Nc1ccccc1Cl (stereo not drawn) | -22.1
CCC(=O)c1ccc(OCC(O)CN2CCN(C(c3ccccc3)c3ccccc3)CC2)cc1 (stereo not drawn) | -67.2
O=C(NCCCN1CCN(c2cccc(Cl)c2)CC1)c1nc(-c2ccncc2)no1 | -63.2
COc1cc(Cl)ccc1OCc1cc(C(=O)N(C)CC2CCCCO2)no1 (stereo not drawn) | -18.7
CCN(CC)CCCNC(=O)CSc1nc2c(c(C(F)(F)F)n1)CCc1ccccc1-2 | -52.2
Nc1ccc(Oc2ccc([N+](=O)[O-])cc2[N+](=O)[O-])cc1 | -37.7
c1ccc(SCc2cn(C[C@H]3CC[C@@H]([C@@H]4CC[C@H](Cn5cc(CSc6ccccc6)nn5)O4)O3)nn2)cc1 | -62.1

SMILES | hERG current change (%, negative = inhibition) at 10uM [%]
Cc1nn(C)c(C(=O)N2CCN(C(=O)c3ccco3)CC2)c1[N+](=O)[O-] | 8.95
COc1ccccc1NC(=O)c1cc(S(=O)(=O)N2CCC3(CC2)OCCO3)ccc1F | -4.73
O=C(NC1CCCCC1)C1CCN(c2nccs2)CC1 | 4.43
CCc1noc(C)c1C(=O)OC(C)C(=O)Nc1cc([N+](=O)[O-])ccc1OC (stereo not drawn) | -53.1
COc1ccc(S(=O)(=O)N(CC(=O)N2CCN(C)CC2)c2ccc(C)cc2)cc1OC | -11
COc1cccc(C(=O)C2=NN(C(C)=O)CC2c2ccco2)c1 (stereo not drawn) | -15.8
Cc1cc(C)cc(OCC(=O)Nc2ccncc2)c1 | -18.9
Cc1cccc(CSCCNC(=O)CN(c2cc(C)cc(C)c2)S(C)(=O)=O)c1 | -23.9
CCN(CC)S(=O)(=O)c1cccc(C(=O)Nc2nc3cc4c(cc3s2)OCCO4)c1 | 0.652
CCN(CC(=O)Nc1ccc(NC(C)=O)cc1)C(=O)C1CCCC1 | -13.9
CC(C(=O)N1CCCc2c1c(=O)oc1ccc(O)cc21)N1CCc2ccccc2C1 (stereo not drawn) | -56.5
COc1ccc(C2=CSC3=NCCN23)cc1[N+](=O)[O-] | -26.1
Cc1ccc(C(=O)NNC(=O)c2ccncc2)cc1S(=O)(=O)N1CCOCC1 | 0.578
O=C(C[C@H]1C(=O)N(C2CCCCC2)C[C@@H]1Cc1ccccc1)Nc1ccccc1 | -27.4
CC(CC(=O)N1CCN(S(=O)(=O)c2ccccc2)CC1)n1cncn1 (stereo not drawn) | 20.1
N/C(=N\OC(=O)CSc1ccccc1)c1ccccn1 | 6.31
CCOc1ccc(C(=O)NCC(=O)NCC(c2ccc(OC)cc2)N2CCCC2)cc1 (stereo not drawn) | -4.71
CCOC(=O)c1nn(-c2ccc(C)cc2)c(=O)cc1OCC(=O)Nc1cc(C)ccc1OC | -2.12
NC(=O)c1oc2ccc(Cl)cc2c1NC(=O)CN1CCOCC1 | -9.08
O=C(NCCCN1CCc2ccccc2C1)Nc1ccc(Cl)cc1 | -65.5

SMILES | hERG current change (%, negative = inhibition) at 10uM [%]
CCc1csc(CCNC(=O)C2CCC(=O)N(CCc3cccc(F)c3)C2)n1 (stereo not drawn) | -13.4
CC(=O)c1ccc(Nc2c3c(c(C#N)c4nc5ccccc5n24)CCC3)cc1 | -73.2
O=C(CCC(F)(F)F)N1CCCC(CO)(CCc2ccccc2)C1 (stereo not drawn) | -13.5
CCOC(=O)C1CCN(CC(O)COCc2ccc3c(c2)OCO3)CC1.Cl (stereo not drawn) | -46
Cc1cc(N(CN2CCCC2=O)C(=O)c2ccc(OC(C)C)cc2)no1 | -2.94
O=C(CN(C(=O)c1csnn1)c1ccccc1)NCCc1ccccc1 | -15
NS(=O)(=O)c1ccc2nc(NC(=O)c3ccncc3)sc2c1 | 13.9
O=Cc1cccc(Oc2ccc([N+](=O)[O-])cc2[N+](=O)[O-])c1 | -55
Cc1cc(Br)cn2ccnc12 | -6.51
O=C(Cc1ccc(Br)cc1)NCCc1ccc(F)cc1 | 11.3
O=C(CN1CCN(c2ccccn2)CC1)Nc1cc(C(F)(F)F)ccc1Cl | -3.6
CC1=NN(c2ccccc2)C(=O)/C1=C/c1ccc[nH]1 | -7.74
Fc1ccc(CNCCc2ccccc2F)cc1 | -2.59
CCN(CC(=O)Nc1ccccc1OC)C(=O)c1ccc(NS(=O)(=O)c2ccc(C(C)=O)cc2)cc1 | 0.13
Cn1nc(-c2ccc(NCCO)c([N+](=O)[O-])c2)c2ccccc2c1=O | -2.29
O=C(NCCC1=CCCCC1)Nc1ccc2nsnc2c1 | 8.84
Cn1c(-c2sc3cc(C(F)(F)F)cnc3c2-c2ccccc2)n[nH]c1=S | 20.1
OC(COc1ccc(F)cc1)CN1CCN(CC(O)COc2ccc(F)cc2)CC1 (stereo not drawn) | -71.5
COc1cc(C)c(Cl)c(C)c1S(=O)(=O)NC1CC(C)(C)NC(C)(C)C1 | 7.91
COc1ccc(NC(=O)CN2CCN(c3nc(-c4ccc(F)cc4)cs3)CC2)c(OC)c1 | 20.7
